In the library only some 2.4% were active in any assay of this set; here they are far more common.
POLI inh: qHTS for Inhibitors of Polymerase Iota. AID 588590, 2011. DNA polymerase iota (Homo sapiens), Q9UNA4. Pol iota fluorescent replication assay, 10 min. Potency, µM (doses to about 115 µM), for the others: at the highest dose activity, negative = inhibition, most hits filed as inhibitors. 390,000 compounds, 1% hits
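Pol iota at 10 nM preincubated 15 min with compounds at room temperature; reaction started with fluorescent substrate, 50 nM final. Fluorescence read kinetically at 0 and 10 min; buffer-only wells as negative control.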
WRN helicase inh: qHTS for Inhibitors of WRN Helicase; 360,000 compounds, 0.46% hits; WRN helicase unwinding, fluorescent forked duplex, kinetic; Potency, µM (doses to about 114 µM), for inactives: at the highest dose activity change, negative = inhibition, actives largely listed as inhibitors; Bifunctional 3'-5' exonuclease/ATP-dependent helicase WRN (Homo sapiens), Q14191; further: on the % scale 0 is the no-effect control and ±100 the full control effect; nearly all actives have a fitted effect of over 55% in size
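Fluorescence dequenching readout, ex 525 nm/em 598 nm, kinetic mode: forked duplex DNA (100 nM final) with adjacent fluorophore and quencher unwound by WRN (20 nM final) with 2 mM ATP. Compound preincubation 15 min, room temperature.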
Pol eta inh: qHTS for Inhibitors of Polymerase Eta. recombinant Pol eta, fluorescent DNA replication assay. 390,000 compounds, 1.2% hits. Potency, µM (doses to about 114 µM), for inactives: at the top dose activity change, negative = inhibition, usual class: inhibitors. DNA polymerase eta (Homo sapiens), Q9Y253; further: on the % scale 0 is the no-effect control and ±100 the full control effect
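Pol eta (10 nM) was preincubated with compounds for 15 min at room temperature, after which fluorescent replication substrate (50 nM final) was added to start the reaction. Fluorescence was read kinetically at 0 and 10 min.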
Pol beta inh: qHTS Assay for Inhibitors of DNA Polymerase Beta | Pol beta primer extension/strand displacement, fluorescence kinetic | Potency, µM (titrated, usually from 114 µM), inactives show at the top dose activity change, negative = inhibition, actives largely listed as inhibitors | 340,000 compounds, 1.3% hits | AID 485314, 2010; further: on the % scale 0 is the no-effect control and ±100 the full control effect
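Reaction started by 50 nM substrate onto compound-treated Pol beta (10 nM, 15 min preincubation, room temperature); plates read at 0 min and 10 min. Normalized concentration-effect data fitted by four-parameter Hill equation.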
FEN1 inhibitor: qHTS Assay for the Inhibitors of Human Flap endonuclease 1 (FEN1). P39748. Recombinant FEN1 flap cleavage, fluorescence, 15 min. AID 588795, 2011. 390,000 compounds, 0.35% hits. Potency, µM (top dose mostly 114 µM), without a hit: at the highest dose activity change, negative = inhibition, hits mostly inhibitors; further: on the % scale 0 is the no-effect control and ±100 the full control effect; nearly all actives have a fitted effect of over 65% in size
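Reaction started by adding substrate (50 nM final) to 10 nM enzyme after 15 min room-temperature compound preincubation. Reads at 0 and 15 min, with data normalized and fitted to a four-parameter Hill equation.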
Pol kappa inh: qHTS for Inhibitors of Polymerase Kappa. DNA polymerase kappa (Homo sapiens), Q9UBT6. purified Pol kappa, fluorescent DNA synthesis assay, 10 min. Potency, µM (top dose mostly 107 µM), for the others: top-dose activity, negative = inhibition, actives largely listed as inhibitors. 400,000 compounds, 0.53% hits; further: on the % scale 0 is the no-effect control and ±100 the full control effect
Target sequence (Q9UBT6 whole entry, looked up): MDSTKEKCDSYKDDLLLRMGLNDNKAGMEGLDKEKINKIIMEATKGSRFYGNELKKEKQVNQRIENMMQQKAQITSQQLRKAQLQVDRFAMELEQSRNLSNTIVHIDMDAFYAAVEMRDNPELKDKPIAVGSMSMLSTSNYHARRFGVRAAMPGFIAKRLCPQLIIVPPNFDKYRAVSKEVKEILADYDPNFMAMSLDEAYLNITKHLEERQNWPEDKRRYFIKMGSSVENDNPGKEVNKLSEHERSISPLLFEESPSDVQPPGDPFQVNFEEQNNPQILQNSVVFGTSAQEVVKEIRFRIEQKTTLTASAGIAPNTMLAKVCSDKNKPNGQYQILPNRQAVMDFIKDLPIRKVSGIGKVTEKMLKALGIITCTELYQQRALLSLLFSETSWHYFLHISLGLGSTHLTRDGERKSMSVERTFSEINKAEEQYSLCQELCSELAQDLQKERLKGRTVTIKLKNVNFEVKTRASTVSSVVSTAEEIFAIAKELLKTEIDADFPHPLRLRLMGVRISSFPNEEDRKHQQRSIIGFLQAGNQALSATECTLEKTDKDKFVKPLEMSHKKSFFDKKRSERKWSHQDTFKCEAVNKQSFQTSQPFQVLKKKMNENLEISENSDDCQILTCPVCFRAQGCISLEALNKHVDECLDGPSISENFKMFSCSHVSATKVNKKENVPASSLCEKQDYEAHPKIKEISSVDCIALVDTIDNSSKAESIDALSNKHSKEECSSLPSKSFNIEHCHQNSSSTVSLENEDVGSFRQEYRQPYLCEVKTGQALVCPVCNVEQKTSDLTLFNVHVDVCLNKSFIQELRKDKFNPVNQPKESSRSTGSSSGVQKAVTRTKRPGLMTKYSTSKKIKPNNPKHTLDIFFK
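10 nM Pol kappa preincubated 15 min at room temperature with compounds, then reaction started with substrate at 50 nM final. Fluorescence read kinetically at 0 and 10 min; buffer-only wells served as negative control.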
Active calls of the source: *; u = inconclusive; x = no result shown; [ ] = another dose, or the depositor's remark. The call rests on the fitted dose curve; in most records, active means well fitted curve in the direction sought with a large enough effect; inconclusive means small, poorly fitted or top-dose-only effect, or another doubt; inactive means no such curve, though single readings can be large; an effect the other way counts as inactive or inconclusive. Potency means the concentration at half of the fitted maximal effect.

SMILES	POLI inh	WRN helicase inh	Pol eta inh	Pol beta inh	FEN1 inhibitor	Pol kappa inh
O=C(CSc1ccc(-c2ccco2)nn1)c1cccc([N+](=O)[O-])c1	13µM*	-32%[57.1 µM]	u	28µM*	-30%	u
CCn1cc(/C=N/NC(=O)COc2cccc3cccnc23)c2ccccc21	u	u	u	13µM*	-14%	-2%
Cn1c(=O)c2cc(C(=O)NC3CCCCCC3)sc2c2ccccc21	-7%	x	u	8.9µM*	1%	-14%
O=C(Nc1ncc([N+](=O)[O-])s1)c1ccccc1Br	28µM*	-12%	50µM*	u	15%	u
CN(C)CCNC(=O)c1cccc2nc3c(ccc4ccccc43)nc12	79µM*	u	u	x	13µM*	u
CCC1=NN2C(=N)/C(=C\c3ccc(SCc4ccco4)o3)C(=O)N=C2S1	22µM*	50µM*	16µM*	13µM*	-29%	u
COc1ccc(Br)cc1/C=C/C(=O)c1ccc(NC(C)=O)cc1	100µM*	-3%[11.6 µM]	u	20%	u	-19%
Cc1cc(C)n(C(CC(=O)N2CCc3ccccc3C2)C(=O)O)n1 (stereo not given)	79µM*	-11%[57.1 µM]	-3%	u	-1%	u
Cn1cccc1C(=O)N1CCC2(CCN(C(=O)Nc3cccc(C#N)c3)CC2)CC1	x	x	x	x	x	-7%[60.1 µM]
CN1C(=O)C(C)(C)c2cc(S(=O)(=O)N3CCN(c4cccc(Cl)c4)CC3)ccc21	u	-21%	0%	14µM*	-11%	-36%
O=C(CN1C(=O)C2CCCCN2c2ccc(C(=O)N3CCCC3)cc21)NCc1ccc(F)cc1 (stereo not given)	33%	x	-16%	0%	21%	-9%[60.1 µM]
Cc1nnc(N/N=C/c2cc([N+](=O)[O-])c(N3CCC(C)CC3)cc2N2CCC(C)CC2)n1N	4µM*	-17%[57.1 µM]	-16%	-23%	-32%	-13%
COc1ccccc1CN1CCCC2(CCN(C(=O)c3cc(C(F)(F)F)cc(C(F)(F)F)c3)CC2)C1	x	x	x	x	x	9%[60.1 µM]
Cc1csc(NC(=O)c2cc(C)nc3ccccc23)n1	58%	2%	-8%	17%	-7%	-9%
COc1cc(-c2nn3c(-c4ccco4)nnc3s2)cc(OC)c1OC	x	x	x	15%	x	x
O=C(Nc1ccc2[nH]c(=S)sc2c1)Nc1ccccc1F	u	-4%	79µM*	-1%	-19%	8%
Cn1c(N)c(C(=O)COC(=O)Cc2cccs2)c(=O)n(C)c1=O	1%	-3%	2%	x	3%	-7%
CCCC1O[C@@H]2C[C@H]3[C@@H]4CCC5=CC(=O)C=C[C@]5(C)C4[C@@H](O)C[C@]3(C)[C@]2(C(=O)CO)O1 (stereo not given in full)	-5%[58.9 µM]	x	-3%[57.1 µM]	4%[57.1 µM]	x	x
O=C(OCc1nnc(-c2ccccc2)o1)c1cccc(S(=O)(=O)N2CCOCC2)c1	13%	-7%	-14%	x	-8%	89µM*
Cn1c(-n2cccc2)c(-c2c(-c3ccccc3)[nH]c3c2c(=O)n(C)c(=O)n3C)c(=O)n(C)c1=O	8%	x	-1%	5%	17%	-19%
CS(=O)(=O)Nc1cccc(-c2cn3c(n2)SCC3)c1	u	-11%	-3%	0%	20µM*	32µM*
Cc1cccc(OCc2cc(=O)n3c(-c4ccccc4)csc3n2)c1C	u	x	u	28µM*	7%	-34%
CCOC(=O)C1=CN(C(=O)OC(C)(C)C)C(CN2C(=O)COCC2=O)C1 (stereo not given)	-100%	x	x	x	-98%	u
O=C(C[n+]1ccccc1Br)c1ccc(F)cc1	15%	x	x	x	-5%	8%
COc1ccc(/C=N/NC(=O)c2ccc3nc[nH]c3c2)cc1OC	13µM*	-9%	-15%	16µM*	-13%	u
SMILES	POLI inh	WRN helicase inh	Pol eta inh	Pol beta inh	FEN1 inhibitor	Pol kappa inh
Cc1ccc(-n2nc(C(=O)N(C)Cc3ccccc3)c3c4ccccc4n(C)c3c2=O)cc1	-5%	x	-17%	35%	4%	-9%
Cn1ccc2cc(S(=O)(=O)N3CCCN(C(=O)Nc4ccccc4Br)CC3)ccc21	8%	x	-8%	-2%	-1%	-12%[60.1 µM]
CCN(CC)C(=O)C1CCCN(C(=O)Nc2ccc3nsnc3c2)C1 (stereo not given)	0.89µM*	-20%	u	8%	9%	-6%
CCCCCCCCCCCC(=O)NC(Cc1ccc(OC)c([N+](=O)[O-])c1)C(=O)O (stereo not given)	21%	-14%	-17%	9%	-7%	-7%
Cc1cccc(-n2ccc(=O)c(C(=O)Nc3ccc(S(=O)(=O)Nc4nccs4)cc3)n2)c1	-19%	6%[11.6 µM]	u	89µM*	-17%	-16%
O=S(=O)(c1ccc(Oc2ccc(-c3nnco3)cc2)nc1)N1CCC(Cc2ccccc2)CC1	-6%	5%	45µM*	u	1%	-15%
Cc1ccc(-c2nc(CCN3C(=O)c4ccccc4C3=O)cs2)cc1	-7%	-3%	-4%	38%	u	-10%
CCCCNC(=O)Cn1c(SCc2cccc(F)c2)nc2ccncc21	2%	x	x	x	14%	-2%
COCCn1c(SCC(=O)c2ccccc2)nc2cc(C(=O)NC3CCCC3)ccc2c1=O	9%	x	-3%	-4%	2%	0%
COc1ccc(C(=O)COC(=O)c2ccc3c(c2)OCO3)c(OC)c1	79µM*	-25%	u	x	-19%	u
CC1=NN(c2ccc(C(=O)O)cc2)C(=O)/C1=C/c1ccc(-c2ccccc2F)o1	x	x	x	-1%	x	x
Cc1ccc(-n2nc3ccc(NC(=S)NC(=O)/C=C/c4ccco4)cc3n2)cc1	14%	-18%	u	-13%	-4%	-8%
Nc1nc(=S)ss1	28µM*	-31%	-2%	x	-27%	-12%
CCCCC(=O)Nc1ccc(OCc2cc(=O)n3ccc(C)cc3n2)cc1	-17%	x	-2%	19%	0%	-5%[60.1 µM]
O=Nc1c2cc(-c3ccccc3)[nH]nc-2c2ccccc12	-6%	-4%	-8%	40µM*	-19%	-6%
COC(=O)c1ccc(N2NC(=O)/C(=C/c3ccc(OC)c(OC)c3)C2=O)cc1	u	-24%[11.6 µM]	8%	5%	2%	-10%
Cc1ccc(CSc2oc(-c3ccco3)nc2S(=O)(=O)c2ccc(Cl)cc2)cc1	-21%	x	3%	0%	3%	-1%
